This passage reports log2 fold change results from the supplement of paper PMC10849652.

About 7,900 targets were measured; listed, in parts, are those with a hit and a random draw of the rest. About 0.6% of all pairs of compound and target were hits.

Sequence of UniProt Q8WVK2 (Q8WVK2 whole entry, looked up): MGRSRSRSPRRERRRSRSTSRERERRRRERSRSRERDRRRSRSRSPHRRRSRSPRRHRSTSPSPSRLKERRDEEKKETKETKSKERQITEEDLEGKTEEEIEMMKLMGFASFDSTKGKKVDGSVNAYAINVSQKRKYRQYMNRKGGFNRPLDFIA
Sequence of UniProt Q5T5C0 (Q5T5C0 whole entry, looked up): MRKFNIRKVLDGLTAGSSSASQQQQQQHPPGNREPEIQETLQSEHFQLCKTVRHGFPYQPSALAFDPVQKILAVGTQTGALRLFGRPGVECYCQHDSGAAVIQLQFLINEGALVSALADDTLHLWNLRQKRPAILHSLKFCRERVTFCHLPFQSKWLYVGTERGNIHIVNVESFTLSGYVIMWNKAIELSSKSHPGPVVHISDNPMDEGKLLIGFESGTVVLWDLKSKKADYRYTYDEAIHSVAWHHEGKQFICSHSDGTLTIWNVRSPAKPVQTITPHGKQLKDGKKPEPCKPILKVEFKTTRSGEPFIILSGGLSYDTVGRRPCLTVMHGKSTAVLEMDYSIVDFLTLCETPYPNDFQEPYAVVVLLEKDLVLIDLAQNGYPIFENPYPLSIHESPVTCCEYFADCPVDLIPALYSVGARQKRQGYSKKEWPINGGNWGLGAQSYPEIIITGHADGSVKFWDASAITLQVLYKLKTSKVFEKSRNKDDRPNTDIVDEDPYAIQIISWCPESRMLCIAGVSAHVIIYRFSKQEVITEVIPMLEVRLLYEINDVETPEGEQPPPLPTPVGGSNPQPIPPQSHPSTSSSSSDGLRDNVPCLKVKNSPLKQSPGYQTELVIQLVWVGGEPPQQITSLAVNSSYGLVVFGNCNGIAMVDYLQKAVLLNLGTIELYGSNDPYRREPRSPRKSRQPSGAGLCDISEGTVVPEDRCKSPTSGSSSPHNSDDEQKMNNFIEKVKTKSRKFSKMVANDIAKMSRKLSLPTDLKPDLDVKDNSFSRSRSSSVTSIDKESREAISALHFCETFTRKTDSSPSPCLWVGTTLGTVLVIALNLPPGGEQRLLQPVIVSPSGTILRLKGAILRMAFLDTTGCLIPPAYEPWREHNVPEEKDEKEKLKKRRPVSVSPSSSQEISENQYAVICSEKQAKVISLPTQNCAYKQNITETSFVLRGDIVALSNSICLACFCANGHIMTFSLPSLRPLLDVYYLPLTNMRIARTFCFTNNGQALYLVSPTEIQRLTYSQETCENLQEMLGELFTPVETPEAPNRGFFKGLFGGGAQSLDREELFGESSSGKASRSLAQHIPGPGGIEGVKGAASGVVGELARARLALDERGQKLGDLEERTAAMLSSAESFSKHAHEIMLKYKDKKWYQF
Sequence of UniProt Q9Y5W9 (Q9Y5W9 whole entry, looked up): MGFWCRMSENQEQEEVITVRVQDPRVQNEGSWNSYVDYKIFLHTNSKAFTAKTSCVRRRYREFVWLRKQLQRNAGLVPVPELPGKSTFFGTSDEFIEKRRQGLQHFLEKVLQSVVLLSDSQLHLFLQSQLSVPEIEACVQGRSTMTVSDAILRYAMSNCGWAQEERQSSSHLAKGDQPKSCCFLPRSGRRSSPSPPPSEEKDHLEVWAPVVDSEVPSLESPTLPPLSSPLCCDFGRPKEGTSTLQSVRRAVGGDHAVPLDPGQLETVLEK
Sequence of UniProt Q16629 (Q16629 whole entry, looked up): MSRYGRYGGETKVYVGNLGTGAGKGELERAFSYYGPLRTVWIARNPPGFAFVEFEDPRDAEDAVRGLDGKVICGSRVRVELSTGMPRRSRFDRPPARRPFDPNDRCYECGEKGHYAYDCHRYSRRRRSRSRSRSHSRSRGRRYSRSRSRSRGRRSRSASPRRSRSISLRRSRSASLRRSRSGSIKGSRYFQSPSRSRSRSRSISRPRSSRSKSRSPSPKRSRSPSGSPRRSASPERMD
Sequence of UniProt P08240 (P08240 whole entry, looked up): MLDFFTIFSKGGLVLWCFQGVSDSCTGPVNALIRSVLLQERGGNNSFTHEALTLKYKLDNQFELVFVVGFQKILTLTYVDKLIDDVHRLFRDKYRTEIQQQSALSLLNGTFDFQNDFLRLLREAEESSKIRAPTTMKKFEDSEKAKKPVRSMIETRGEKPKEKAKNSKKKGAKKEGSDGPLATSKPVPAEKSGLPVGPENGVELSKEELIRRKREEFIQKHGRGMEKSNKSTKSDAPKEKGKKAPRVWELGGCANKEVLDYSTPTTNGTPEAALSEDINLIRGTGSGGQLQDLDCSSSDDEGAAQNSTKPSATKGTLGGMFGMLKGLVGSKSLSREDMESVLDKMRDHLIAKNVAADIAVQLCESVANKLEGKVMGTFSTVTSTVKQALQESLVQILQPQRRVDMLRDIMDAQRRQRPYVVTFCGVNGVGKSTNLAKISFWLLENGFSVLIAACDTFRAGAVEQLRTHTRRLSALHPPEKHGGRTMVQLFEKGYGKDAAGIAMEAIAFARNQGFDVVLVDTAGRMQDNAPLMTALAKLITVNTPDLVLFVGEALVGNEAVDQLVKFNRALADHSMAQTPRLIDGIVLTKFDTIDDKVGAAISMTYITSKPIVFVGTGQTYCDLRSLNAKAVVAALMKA
Sequence of UniProt P84103 (P84103 whole entry, looked up): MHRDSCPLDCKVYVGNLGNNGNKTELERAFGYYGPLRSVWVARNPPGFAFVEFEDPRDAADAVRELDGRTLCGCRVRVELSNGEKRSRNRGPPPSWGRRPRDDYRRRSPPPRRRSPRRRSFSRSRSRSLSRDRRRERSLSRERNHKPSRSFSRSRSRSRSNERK
Sequence of UniProt Q8NEW0 (Q8NEW0 whole entry, looked up): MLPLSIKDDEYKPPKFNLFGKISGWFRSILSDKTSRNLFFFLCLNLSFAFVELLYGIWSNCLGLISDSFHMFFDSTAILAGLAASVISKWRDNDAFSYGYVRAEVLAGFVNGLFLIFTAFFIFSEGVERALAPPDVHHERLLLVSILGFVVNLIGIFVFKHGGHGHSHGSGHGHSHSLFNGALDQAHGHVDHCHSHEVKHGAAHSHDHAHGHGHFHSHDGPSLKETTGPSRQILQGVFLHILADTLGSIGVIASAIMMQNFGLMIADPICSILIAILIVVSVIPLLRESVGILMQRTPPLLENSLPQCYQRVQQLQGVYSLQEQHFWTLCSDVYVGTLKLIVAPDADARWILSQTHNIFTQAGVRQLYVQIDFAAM
Sequence of UniProt P31641 (P31641 whole entry, looked up): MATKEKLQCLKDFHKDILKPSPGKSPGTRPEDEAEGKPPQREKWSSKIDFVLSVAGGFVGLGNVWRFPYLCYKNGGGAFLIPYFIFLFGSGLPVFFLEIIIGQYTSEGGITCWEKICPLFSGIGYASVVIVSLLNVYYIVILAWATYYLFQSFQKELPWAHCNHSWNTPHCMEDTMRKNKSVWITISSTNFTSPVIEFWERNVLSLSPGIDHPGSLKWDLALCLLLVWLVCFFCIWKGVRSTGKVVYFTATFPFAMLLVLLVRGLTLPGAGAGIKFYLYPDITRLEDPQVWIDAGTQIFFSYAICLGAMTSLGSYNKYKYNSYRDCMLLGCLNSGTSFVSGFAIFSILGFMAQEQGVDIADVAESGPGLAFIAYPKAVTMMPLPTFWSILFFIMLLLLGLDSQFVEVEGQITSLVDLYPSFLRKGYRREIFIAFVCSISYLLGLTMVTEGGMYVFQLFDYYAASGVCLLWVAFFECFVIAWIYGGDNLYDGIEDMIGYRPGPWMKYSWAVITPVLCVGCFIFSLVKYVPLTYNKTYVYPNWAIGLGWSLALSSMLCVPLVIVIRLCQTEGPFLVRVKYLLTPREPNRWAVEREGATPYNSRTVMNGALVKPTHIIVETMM
Sequence of UniProt P42226 (P42226 whole entry, looked up): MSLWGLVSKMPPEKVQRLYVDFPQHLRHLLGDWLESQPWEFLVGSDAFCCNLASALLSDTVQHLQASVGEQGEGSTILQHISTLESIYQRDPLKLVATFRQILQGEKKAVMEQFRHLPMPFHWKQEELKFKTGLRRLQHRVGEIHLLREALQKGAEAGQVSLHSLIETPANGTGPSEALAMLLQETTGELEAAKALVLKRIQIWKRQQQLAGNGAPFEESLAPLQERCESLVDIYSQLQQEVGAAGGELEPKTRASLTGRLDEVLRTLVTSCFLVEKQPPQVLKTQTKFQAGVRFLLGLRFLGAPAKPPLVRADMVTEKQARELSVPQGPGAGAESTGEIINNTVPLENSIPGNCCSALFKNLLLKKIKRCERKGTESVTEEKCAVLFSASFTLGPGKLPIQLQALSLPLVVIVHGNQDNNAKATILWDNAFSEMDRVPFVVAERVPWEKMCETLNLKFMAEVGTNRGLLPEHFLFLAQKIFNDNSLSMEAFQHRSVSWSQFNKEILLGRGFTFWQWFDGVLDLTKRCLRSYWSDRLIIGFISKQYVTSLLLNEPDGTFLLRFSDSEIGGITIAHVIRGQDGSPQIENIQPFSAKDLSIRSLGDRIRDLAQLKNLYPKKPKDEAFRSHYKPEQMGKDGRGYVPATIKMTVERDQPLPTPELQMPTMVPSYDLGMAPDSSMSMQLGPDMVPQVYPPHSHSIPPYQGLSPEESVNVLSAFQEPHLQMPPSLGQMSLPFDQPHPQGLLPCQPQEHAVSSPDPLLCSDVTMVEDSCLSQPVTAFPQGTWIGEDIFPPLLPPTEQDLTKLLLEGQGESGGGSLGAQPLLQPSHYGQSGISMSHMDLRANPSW
Sequence of UniProt P63165 (P63165 whole entry, looked up): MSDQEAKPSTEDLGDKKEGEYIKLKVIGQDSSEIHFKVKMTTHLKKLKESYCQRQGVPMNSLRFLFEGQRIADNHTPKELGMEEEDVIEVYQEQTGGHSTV
Sequence of UniProt Q9NQZ5 (Q9NQZ5 whole entry, looked up): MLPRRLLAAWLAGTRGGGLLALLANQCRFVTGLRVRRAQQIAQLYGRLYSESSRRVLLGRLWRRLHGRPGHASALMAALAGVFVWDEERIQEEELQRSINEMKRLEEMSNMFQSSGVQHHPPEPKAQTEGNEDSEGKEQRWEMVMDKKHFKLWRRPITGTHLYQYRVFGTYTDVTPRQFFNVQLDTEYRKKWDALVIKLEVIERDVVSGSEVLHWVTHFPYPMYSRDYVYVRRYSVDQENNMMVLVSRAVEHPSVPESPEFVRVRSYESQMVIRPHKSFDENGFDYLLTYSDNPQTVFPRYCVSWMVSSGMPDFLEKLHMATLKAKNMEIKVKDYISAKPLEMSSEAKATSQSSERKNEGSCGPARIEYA

Compound in the first test: Cc1cc(SCc2sc(-c3ccc(C(F)(F)F)cc3)nc2C)ccc1OCC(=O)O
As to the kind of experiment: log2 fold change, soluble protein after heating vs DMSO (PISA); higher = thermal stabilisation; K562 cells, 10 uM, 30 min; active = over 0.2 and 3.5 SD of the protein, either way, in both replicates (recomputed). A digest of the protocol: (§1)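 Quantification of soluble protein used TMTpro 16plex LC-MS/MS, with channel sums equalised. Samples were the supernatant after 21,000xg for 90 min of pooled aliquots from K562 cells (2×10^6 cells/mL) treated with 10 μM compound for 30 min, heated for 3 min over 48°C-58°C, and extracted in PBS with 0.5% NP-40 at 4°C. Values, from duplicates, describe thermal stability against control samples on a log2 fold-change scale.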
On to SNRNP27 (UniProt Q8WVK2), for which the log2 fold change is -0.065 (inactive).
Still for that read-out and setting: to SRP68 (UniProt Q9UHB9) belongs 0.112 (inactive).
On the same count and under the same terms, the result for SP3 (UniProt Q02447) reads 0 (inactive); that for TLK2 isoform 2 (UniProt Q86UE8), -0.07 (inactive); that for STAT6 (UniProt P42226), -0.123 (inactive).
On to SLC38A9 (UniProt Q8NBW4), for which the log2 fold change is -0.058 (inactive).
On to STAM2 (UniProt O75886), for which the log2 fold change is 0.028 (inactive).
On to SLC30A7 (UniProt Q8NEW0), for which the log2 fold change was -0.007 (inactive).
As to STARD7 (UniProt Q9NQZ5), the log2 fold change was 0.023 (inactive).
Consider SUMO1 (UniProt P63165), for which the log2 fold change was -0.039 (inactive).
As to STAT5A (UniProt P42229), the log2 fold change is 0.14 (inactive).
SRPRA (UniProt P08240): the log2 fold change was 0.063 (inactive).
As to TBC1D15 isoform 3 (UniProt Q8TC07), the log2 fold change is 0.064 (inactive).
For the target TFRC (UniProt P02786), the log2 fold change is -0.023 (inactive).
Take SRSF7 (UniProt Q16629): the log2 fold change is -0.025 (inactive).
Same read-out and setting: the result for TAMM41 isoform 3 (UniProt Q96BW9) reads 0.05 (inactive).
Same read-out and setting: to STK38 (UniProt Q15208) belongs 0.072 (inactive).
Turning to SLC6A6 (UniProt P31641), the log2 fold change is -0.042 (inactive).
TBC1D23 (UniProt Q9NUY8): the log2 fold change is 0.028 (inactive).
Take SMAD9 (UniProt O15198): the log2 fold change was 0.074 (inactive).
For the target SRSF3 (UniProt P84103), the log2 fold change is -0.024 (inactive).
As to TBCD (UniProt Q9BTW9), the log2 fold change is 0.009 (inactive).
Turning to TECR (UniProt Q9NZ01), the log2 fold change is 0.044 (inactive).
As to STK39 (UniProt Q9UEW8), the log2 fold change is 0.048 (inactive).
Consider TAF9 (UniProt Q16594), for which the log2 fold change is -0.131 (inactive).
SUPT16H (UniProt Q9Y5B9): the log2 fold change was 0.248 (inactive).
Take SRFBP1 (UniProt Q8NEF9): the log2 fold change was -0.028 (inactive).
In the case of SLC9A6 isoform 2 (UniProt Q92581), the log2 fold change is -0.067 (inactive).
Turning to SNX11 (UniProt Q9Y5W9), the log2 fold change was 0.14 (inactive).
With SREK1 isoform 2 (UniProt Q8WXA9), the log2 fold change is 0.105 (inactive).
With SMAD2 (UniProt Q15796), the log2 fold change is 0.071 (inactive).
Still for that read-out and setting: the result for TBC1D5 isoform 2 (UniProt Q92609) reads 0.142 (inactive); that for SLC25A36 (UniProt Q96CQ1), -0.089 (inactive).
With SLC7A6 (UniProt Q92536), the log2 fold change is -0.041 (inactive).
As for SUGP1 (UniProt Q8IWZ8), the log2 fold change is 0.09 (inactive).
Take TAOK1 (UniProt Q7L7X3): the log2 fold change was 0.023 (inactive).
With STXBP5 (UniProt Q5T5C0), the log2 fold change was -0.002 (inactive).
Regarding SURF1 (UniProt Q15526), the log2 fold change is 0.032 (inactive).

Compound in a further test: Cc1ccc(-n2nc(C(C)(C)C)cc2NC(=O)Nc2ccc(OCCN3CCOCC3)c3ccccc23)cc1 [doramapimod]
Described as above. A digest of the protocol: as §1
As for SNRNP27 (UniProt Q8WVK2), the log2 fold change is -0.056 (inactive).
For the target SRP68 (UniProt Q9UHB9), the log2 fold change is 0.029 (inactive).
As for SP3 (UniProt Q02447), the log2 fold change is 0.089 (inactive).
Take TLK2 isoform 2 (UniProt Q86UE8): the log2 fold change is -0.042 (inactive).
In the case of STAT6 (UniProt P42226), the log2 fold change was 0.043 (inactive).
As to SLC38A9 (UniProt Q8NBW4), the log2 fold change was 0.067 (inactive).
On the same count and under the same terms, the result for STAM2 (UniProt O75886) reads -0.022 (inactive); that for SLC30A7 (UniProt Q8NEW0), -0.057 (inactive); that for STARD7 (UniProt Q9NQZ5), 0.021 (inactive).
Regarding SUMO1 (UniProt P63165), the log2 fold change is -0.038 (inactive).
For STAT5A (UniProt P42229), the log2 fold change is -0.047 (inactive).
Consider SRPRA (UniProt P08240), for which the log2 fold change was -0.044 (inactive).
Still for that read-out and setting: the result for TBC1D15 isoform 3 (UniProt Q8TC07) reads 0.017 (inactive); that for TFRC (UniProt P02786), -0.012 (inactive); that for SRSF7 (UniProt Q16629), 0.073 (inactive).
As for TAMM41 isoform 3 (UniProt Q96BW9), the log2 fold change is -0.048 (inactive).
In the case of STK38 (UniProt Q15208), the log2 fold change was -0.011 (inactive).
On the same count and under the same terms, the result for SLC6A6 (UniProt P31641) reads -0.063 (inactive); that for TBC1D23 (UniProt Q9NUY8), -0.027 (inactive); that for SMAD9 (UniProt O15198), -0.013 (inactive).
In the case of SRSF3 (UniProt P84103), the log2 fold change is -0.019 (inactive).
For the target TBCD (UniProt Q9BTW9), the log2 fold change is 0.004 (inactive).
Turning to TECR (UniProt Q9NZ01), the log2 fold change is -0.095 (inactive).
As to STK39 (UniProt Q9UEW8), the log2 fold change was -0.027 (inactive).
As for TAF9 (UniProt Q16594), the log2 fold change was -0.019 (inactive).
The same measure, in the same setting: the result for SUPT16H (UniProt Q9Y5B9) reads -0.047 (inactive).
As for SRFBP1 (UniProt Q8NEF9), the log2 fold change is 0.007 (inactive).
In the case of SLC9A6 isoform 2 (UniProt Q92581), the log2 fold change was 0 (inactive).
On the same count and under the same terms, to SNX11 (UniProt Q9Y5W9) belongs -0.017 (inactive); to SREK1 isoform 2 (UniProt Q8WXA9), -0.027 (inactive); to SMAD2 (UniProt Q15796), -0.04 (inactive).
Consider TBC1D5 isoform 2 (UniProt Q92609), for which the log2 fold change was -0.031 (inactive).
In the case of SLC25A36 (UniProt Q96CQ1), the log2 fold change is -0.027 (inactive).
Regarding SLC7A6 (UniProt Q92536), the log2 fold change is 0.001 (inactive).
On the same count and under the same terms, the result for SUGP1 (UniProt Q8IWZ8) reads -0.033 (inactive).
On the same count and under the same terms, the result for TAOK1 (UniProt Q7L7X3) reads 0.021 (inactive); that for STXBP5 (UniProt Q5T5C0), 0.026 (inactive); that for SURF1 (UniProt Q15526), 0.01 (inactive).
